From PMC4552634, “A New Set of Chemical Starting Points with Plasmodium falciparum Transmission-Blocking Potential for Antimalarial Drug Discovery” (PLoS ONE, 2015)
The campaign covered roughly 13,000 compounds. About 3,200 (25%) showed an effect of 50% or more. The list shows a part of the results.

test system: P. falciparum stage V gametocytes; design: BacTiter-Glo ATP luminescence viability of purified stage V gametocytes in 384-well plates, per cent inhibition versus DMSO; details: 48 h, 5 µM; inhibitor

Q: Which “% Inhibition” value does the source give for CC(C)c1ccc2c(c1)c(SC(C)(C)C)c(CC(C)(C)C#N)n2Cc1ccc(Cl)cc1 [TCMDC-131974] here?
A: -57.09%

Q: With Cc1cccc(NC(=O)NCc2ccccc2)n1 [TCMDC-123843] as the compound, how does the “% Inhibition” value read?
A: 1.75%

Q: For CCN(CCCN1CCCCC1)c1cc(C)nc(Nc2ccc(OC)cc2)n1 [TCMDC-132430], which “% Inhibition” value is on record?
A: -5.018%

Q: Which “% Inhibition” value does the source give for C[C@@H]1C[C@@H]([C@H](O)CC2CC(=O)NC(=O)C2)C(=O)[C@@H](C)C1 [TCMDC-125838] here?
A: 50.08%

Q: CN1CCC(N(Cc2ccc(-c3ccc(Cl)cc3)cc2)C(=O)Cn2c(CCc3cccc(F)c3F)cc(=O)c3ccccc32)CC1 [TCMDC-141357] was tested. Which “% Inhibition” value did it give?
A: 111.3%

Q: How did the “% Inhibition” value turn out when CS(=O)(=O)CCNCc1nc(-c2ccc3c(Nc4ccc(F)c(O)c4)ccnc3c2)cs1 [TCMDC-138437] was run?
A: -66.48%

Q: How did the “% Inhibition” value turn out when Oc1ccc(CCNc2nc(NCCCOc3cccc(-c4ccccc4)c3)nc(N3CCNCC3)n2)cc1 [TCMDC-134043] was run?
A: -9.264%

Q: Which “% Inhibition” value does the source give for CC[C@H]1CN(Cc2ccccc2Br)CC[C@H]1CCCc1ccnc2ccc(O)cc12 [TCMDC-140335] here?
A: -7.327%

Q: How did the “% Inhibition” value turn out when O=C(NCCNc1nc(NCCNC(=O)Nc2ccccc2)c2ccc(=O)n(-c3c(F)cccc3F)c2n1)Nc1ccccc1 [TCMDC-136645] was run?
A: 74.46%

Q: With CCN1CCN(CCNc2c3ccccc3nc3ccccc23)CC1.Cl [TCMDC-137545] as the compound, how does the “% Inhibition” value read?
A: 85.19%

Q: How did the “% Inhibition” value turn out when CCC[C@@H]([C@@H](CC(C)C)C(=O)N[C@@H](CCCNc1nccc(C(F)(F)F)n1)C(=O)Nc1nccs1)N(O)C=O [TCMDC-137458] was run?
A: 53.7%

Q: CN(C)CCOc1ccnc2ccc(NC(=O)Cc3ccc(-c4ccncc4)c4ccccc34)cc12 [TCMDC-139162] was tested. Which “% Inhibition” value did it give?
A: 6.193%

Q: With Cc1cc(CNCCCCCCCNCc2ccc(-c3ccccc3)cc2)ccc1O [TCMDC-140415] as the compound, how does the “% Inhibition” value read?
A: 101%

Q: With CC1(C)N=C(N)N=C(N)N1OCOc1ccc(Cl)cc1 [TCMDC-131734] as the compound, how does the “% Inhibition” value read?
A: 26.86%

Q: For CC(C)(C)C1CC(=O)CC2C(=O)N(c3ccc(Br)cc3)C(=O)C21 (stereo not drawn) [TCMDC-139130], which “% Inhibition” value is on record?
A: -4.164%

Q: Which “% Inhibition” value does the source give for COCCNCc1cccc(-c2ccc(CN(C(=O)Nc3ccccc3)C3CCN(Cc4ccccc4)CC3)cc2)c1 [TCMDC-140599] here?
A: 105.4%

Q: For COc1ccc(-c2ccc(NC(=O)c3ccc(C#N)cc3)cc2)cc1CN1CCN(C)CC1 [TCMDC-133336], which “% Inhibition” value is on record?
A: -18.08%

Q: OC(CNC1CCCCCCC1)c1ccc(Cl)c(Cl)c1 (centres unmarked) [TCMDC-141991] was tested. Which “% Inhibition” value did it give?
A: -9.212%

Q: Which “% Inhibition” value does the source give for CN1CCN(CC(=O)Nc2ccc(-c3csc(-c4nc5ccccc5[nH]4)c3)cc2)CC1 [TCMDC-132392] here?
A: -27.46%

Q: Cc1[nH]c(C)c(-c2cc3ccccc3o2)c(=O)c1Cl [TCMDC-135948] was tested. Which “% Inhibition” value did it give?
A: 11.96%

Q: O=C(NCCNc1ccnc(Nc2ccc(F)cc2)n1)Nc1ccc2c(c1)OCO2 [TCMDC-133641] was tested. Which “% Inhibition” value did it give?
A: -26.39%

Q: With COc1ccc(-n2nc(C(=O)NCc3ccccc3OC)c3ccccc3c2=O)cc1 [TCMDC-125443] as the compound, how does the “% Inhibition” value read?
A: -5.134%

Q: For CC(=O)Nc1nc(-c2ccccc2)[nH]c1C(N)=O [TCMDC-131311], which “% Inhibition” value is on record?
A: -1.405%

Q: How did the “% Inhibition” value turn out when CC(C)CCNc1nc(NCCc2ccccc2)c2cc(O)ccc2n1 [TCMDC-138405] was run?
A: 95.11%

Q: CC(=O)c1cccc(S(=O)(=O)NCCCNc2nc3cc(C)cc(C)c3cc2C#N)c1 [TCMDC-123734] was tested. Which “% Inhibition” value did it give?
A: 8.065%

Q: Which “% Inhibition” value does the source give for O=C(NCc1ccc(Cl)c(Cl)c1)[C@H]1CNCCN1C(=O)c1ccccc1 [TCMDC-141240] here?
A: 16.71%

Q: How did the “% Inhibition” value turn out when COCCNc1nc(N2CCC(CNC(=O)c3ccc(-c4ccc(C(=O)N(C)C)cc4C)cc3)CC2)nc2cc(OC)c(OC)cc12 [TCMDC-138729] was run?
A: 5.197%

Q: Cc1[nH]c(C)c(-c2ccc(-c3ccc(Cl)cc3)nc2)c(=O)c1Cl [TCMDC-136301] was tested. Which “% Inhibition” value did it give?
A: 72.82%

Q: For NCCC(=O)Nc1ccc(-c2cnc3[nH]cc(-c4ccc(C(=O)O)cc4)c3c2)cn1 [TCMDC-136494], which “% Inhibition” value is on record?
A: 31.68%

Q: For CC(C)N(CC(=O)c1ccc(O)c(C(=O)O)c1)Cc1ccccc1 [TCMDC-131774], which “% Inhibition” value is on record?
A: 0.6957%

Q: Which “% Inhibition” value does the source give for O=C(Nc1cccc(C2=NCCN2)c1)Nc1cccc(C2=NCCN2)c1 [TCMDC-124304] here?
A: -0.7345%

Q: For CC[C@H](C)CNC(=O)c1cncc(-c2ccc(CN3CCC(N4CCCC4)CC3)cc2)c1 [TCMDC-134234], which “% Inhibition” value is on record?
A: 36.3%

Q: With O=C(Nc1ccc(OC2CCN(CC3CC3)CC2)c(Cl)c1)c1ccc2ncccc2c1 [TCMDC-134273] as the compound, how does the “% Inhibition” value read?
A: 41.88%

Q: Which “% Inhibition” value does the source give for CCOC(=O)c1ccc(NC(=O)N[C@H]2CCN(CCCCCNC(=O)/C=C/c3ccc(Cl)c(Cl)c3)C2)cc1 [TCMDC-139511] here?
A: 97.51%

Q: How did the “% Inhibition” value turn out when COc1ccc(-c2ccnc(-c3cccc(-c4ccccn4)n3)c2)cc1 [TCMDC-125008] was run?
A: 155.4%

Q: For N#CCc1ccc(Nc2nccc(Nc3ccc(Oc4ccccc4)cc3)n2)cc1 [TCMDC-138577], which “% Inhibition” value is on record?
A: 4.825%

Q: For COc1cc(C(=O)NCCCN2CCN(c3cccc(Cl)c3)CC2)ccc1-c1nc2cc(Cl)c(F)cc2[nH]1 [TCMDC-140095], which “% Inhibition” value is on record?
A: -11.24%

Q: Cc1cc(N[C@@H](Cc2ccccc2)C(=O)Nc2ccccc2)nc(NCCN2CCCC2)n1 [TCMDC-134925] was tested. Which “% Inhibition” value did it give?
A: 33.54%

Q: With O=C(/C=C/c1ccc(Cl)c(Cl)c1)NCCCCCCN1CCN(C(=O)Nc2cc(Cl)nc(Cl)c2)CC1 [TCMDC-135891] as the compound, how does the “% Inhibition” value read?
A: -18.09%

Q: How did the “% Inhibition” value turn out when COc1ccc(-c2cccc(NC(=O)c3cccc(Cl)c3)c2)cc1CN1CCCN(C)CC1 [TCMDC-132614] was run?
A: -18.61%

Q: With CC[C@H]1CN2CC[C@H]1C[C@H]2[C@H](O)c1cc(-c2ccccc2C(F)(F)F)nc2ccc(OC)cc12 [TCMDC-141198] as the compound, how does the “% Inhibition” value read?
A: -3.019%

Q: c1ccc(-c2ccc3c(Nc4ccc5[nH]ncc5c4)ccnc3c2)nc1 [TCMDC-138199] was tested. Which “% Inhibition” value did it give?
A: 108.3%

Q: With Cc1nc2ccccc2c(=O)n1/N=C/c1ccccc1[N+](=O)[O-] [TCMDC-125512] as the compound, how does the “% Inhibition” value read?
A: 2.657%

Q: With COc1ccc2c(c1)CC(CNC[C@H](O)c1cccc(Cl)c1)CC2 (stereo partly drawn) [TCMDC-131994] as the compound, how does the “% Inhibition” value read?
A: -12.5%
